# The antibiotic and cytotoxicity screens of Wong et al. (2023)
# Out of some 39,000 compounds screened, about 1,500 (3.8%) were called active. What follows is part of a selection rich in actives, with near analogues and random picks from the rest.
# Tested on: HSkMC (human skeletal muscle cells)
# Assay: cytotoxicity call (relative viability < 0.9)
# Details: 10 µM
row,SMILES,cytotoxicity call
1,C[C@@H]1CN([C@@H](C)CO)C(=O)c2cc(NS(=O)(=O)c3ccc(F)cc3)ccc2O[C@H]1CN(C)Cc1ccc(Oc2ccccc2)cc1,inactive
2,C[C@H]1CN([C@@H](C)CO)C(=O)c2cccc(NS(=O)(=O)c3ccc(Cl)cc3)c2O[C@@H]1CN(C)Cc1ccc(-c2ccccc2)cc1,inactive
3,COc1ccc(S(=O)(=O)Nc2ccc3c(c2)C(=O)N([C@H](C)CO)C[C@H](C)[C@H](CN(C)S(=O)(=O)c2ccc(Cl)cc2)OCCCC[C@H](C)O3)cc1,inactive
4,COC(=O)C1=C(C)NC(C)=C(C(=O)OCCN2CCN(C(c3ccccc3)c3ccccc3)CC2)C1c1cccc([N+](=O)[O-])c1 (stereo not given),inactive
5,C[C@H](CO)N1C[C@H](C)[C@H](CN(C)Cc2ccc(F)cc2)Oc2cc(C#CC(C)(C)O)ccc2S1(=O)=O,inactive
6,C[C@@H]1CN([C@H](C)CO)C(=O)c2cc(NC(=O)Cc3ccccc3)ccc2O[C@@H](C)CCCCO[C@H]1CN(C)Cc1ccc(Cl)c(Cl)c1,active
7,C[C@H]1CCCCO[C@@H](CN(C)C(=O)c2ccccc2)[C@@H](C)CN([C@@H](C)CO)C(=O)c2cc(NC(=O)Nc3ccc(C(F)(F)F)cc3)ccc2O1,inactive
8,Cn1cnc(S(=O)(=O)N2C[C@H](O)COC[C@@H]3O[C@H](CC(=O)NCc4ccc(F)cc4)CC[C@H]32)c1,inactive
9,COc1ccc(CN(C)C[C@H]2Oc3c(NC(=O)c4ccc(-c5nccs5)cc4)cccc3C(=O)N([C@H](C)CO)C[C@H]2C)cc1,inactive
10,COc1cccc(CNC(=O)c2cc3c(c(-c4cccc(-c5cccc(C#N)c5)c4)n2)[C@@H](CCO)N([S@](=O)C(C)(C)C)C3)c1,inactive
11,NC(CC(=O)N1CCn2c(nnc2C(F)(F)F)C1)Cc1cc(F)c(F)cc1F.O.O=P(O)(O)O (stereo not given),inactive
12,C[C@H]1CN([C@@H](C)CO)C(=O)Cc2cc(NC(=O)c3ccncc3)ccc2O[C@@H]1CN(C)S(=O)(=O)c1ccc(Cl)cc1,inactive
13,Cc1ccc(S(=O)(=O)Nc2ccc3c(c2)C(=O)N([C@@H](C)CO)C[C@@H](C)[C@H](CN(C)Cc2ccccc2)OCCCC[C@@H](C)O3)cc1,inactive
14,COc1ccc2c3c(n(c2c1)C)[C@H](CO)N(C[C@]13CCN(CC1)C(=O)c1ccccn1)C(=O)c1ccccn1,inactive
15,C=CCC[C@H](Cc1ccc(F)cc1)C(=O)O[C@H](CNC(=O)[C@@H](CC=C)CC(=O)N[C@@H](CO)Cc1ccccc1)c1ccccc1,inactive
16,C[C@H](CO)N1C[C@H](C)[C@H](CN(C)C(=O)Nc2ccccc2)OCCCC[C@H](C)Oc2ccc(NS(=O)(=O)c3ccc(Cl)cc3)cc2C1=O,inactive
17,CO[C@H](CN(C)S(=O)(=O)c1cccc(Cl)c1)[C@@H](C)CN([C@H](C)CO)S(=O)(=O)c1ccc(Cl)cc1,inactive
18,COc1ccc(cc1)CN1CC[C@]2(CC1)CN([C@@H](CO)c1[nH]c3cc(ccc3c12)OC)C(=O)Nc1ccc(cc1)F,inactive
19,COc1ccc(S(=O)(=O)Nc2ccc3c(c2)CC(=O)N([C@H](C)CO)C[C@H](C)[C@H](CN(C)Cc2ccc(-c4ccccc4)cc2)O3)cc1,inactive
20,CC[C@@H](C)n1ncn(-c2ccc(N3CCN(c4ccc(OC[C@H]5CO[C@](Cn6cncn6)(c6ccc(Cl)cc6Cl)O5)cc4)CC3)cc2)c1=O,inactive

row,SMILES,cytotoxicity call
1,C[C@H](CO)N1C[C@H](C)[C@H](CN(C)Cc2ccc(-c3ccccc3)cc2)Oc2ccc(NS(=O)(=O)c3ccccc3)cc2C1=O,inactive
2,C[C@@H]1CN([C@@H](C)CO)C(=O)CCCn2cc(nn2)CO[C@@H]1CN(C)C(=O)Nc1cccc(C(F)(F)F)c1,inactive
3,COc1ccc(CN(C)C[C@@H]2OCCCC[C@@H](C)Oc3ccc(NC(=O)Nc4c(C)noc4C)cc3C(=O)N([C@H](C)CO)C[C@@H]2C)cc1,inactive
4,CC(C)c1cc(C(C)C)c(CC(=O)NS(=O)(=O)Oc2c(C(C)C)cccc2C(C)C)c(C(C)C)c1,active
5,C[C@@H]1CN([C@@H](C)CO)C(=O)c2cc(NC(=O)Cc3cn(C)c4ccccc34)ccc2O[C@@H]1CN(C)Cc1ccc(Cl)c(Cl)c1,active
6,C[C@@H]1CN([C@H](C)CO)C(=O)Cc2cc(NC(=O)Nc3cccc4ccccc34)ccc2O[C@H]1CN(C)Cc1ccncc1,inactive
7,CC1(C)CC(=O)c2c(C(F)(F)F)nn(-c3ccc(C(N)=O)c(N[C@H]4CC[C@H](OC(=O)CN)CC4)c3)c2C1,active
8,O=C1CN(S(=O)(=O)Cc2ccccc2)C[C@H]2[C@@H](c3ccc(C#Cc4ccc(F)cc4)cc3)[C@@H](CO)N12,inactive
9,COc1cccc(NC(=O)N2C[C@@H](O)COC[C@H]3O[C@H](CC(=O)NCCCN4CCOCC4)CC[C@@H]32)c1,inactive
10,C[C@H]1CN([C@@H](C)CO)C(=O)c2cccc(NC(=O)c3cnccn3)c2O[C@H]1CN(C)Cc1ccncc1,inactive
11,C=C(/C=C/CNS(=O)(=O)c1ccc(C)cc1)[C@H](O)[C@H]1CCCN1S(=O)(=O)c1ccccc1[N+](=O)[O-],inactive
12,N#Cc1cc(F)cc(Oc2ccc(S(=O)(=O)C(F)F)c3c2CC(F)(F)[C@@H]3O)c1.N#Cc1cc(F)cc(Oc2ccc(S(=O)(=O)C(F)F)c3c2CC(F)(F)[C@H]3O)c1,inactive
13,COc1ccc(CN(C)C[C@@H]2Oc3c(NC(=O)c4cnccn4)cccc3C(=O)N([C@H](C)CO)C[C@H]2C)cc1,inactive
14,C[C@H](CO)N1C[C@H](C)[C@@H](CN(C)S(=O)(=O)c2ccc(Oc3ccccc3)nc2)OCc2cn(nn2)CCCC1=O,inactive
15,COc1cccc2c1C(=O)c1c(O)c3c(c(O)c1C2=O)C[C@](O)(C(C)=O)C[C@H]3O[C@H]1C[C@@H](N)[C@@H](O)[C@@H](C)O1,active
16,CN(C)c1ccc(C(=C2C=CC(=[N+](C)C)C=C2)c2ccc(N(C)C)cc2)cc1.[Cl-],active
17,CC(C)CC#Cc1cnc2c(c1)C(=O)N([C@H](C)CO)C[C@H](C)[C@@H](CN(C)C(=O)CN1CCOCC1)O2,inactive
18,Cc1cc(-c2ccc(N=Nc3ccc4c(S(=O)(=O)[O-])cc(S(=O)(=O)[O-])c(N)c4c3O)c(C)c2)ccc1N=Nc1ccc2c(S(=O)(=O)[O-])cc(S(=O)(=O)[O-])c(N)c2c1O.[Na+].[Na+].[Na+].[Na+],active
19,COc1ccc(S(=O)(=O)Nc2ccc3c(c2)C(=O)N([C@@H](C)CO)C[C@H](C)[C@@H](CN(C)Cc2ccc(Cl)c(Cl)c2)OCCCC[C@@H](C)O3)cc1,active
20,NC(=O)C1CCCN1C(=O)C(Cc1c[nH]cn1)NC(=O)C1CCC(=O)N1 (stereo not given),inactive

row,SMILES,cytotoxicity call
1,C[C@@H]1CN([C@@H](C)CO)C(=O)c2c(c3ccccc3n2C)-c2ccccc2CO[C@H]1CN(C)Cc1ccc(-c2ccccc2)cc1,inactive
2,CC(C)C[C@H](NP(=O)(O)O[C@H]1O[C@@H](C)[C@@H](O)[C@@H](O)[C@@H]1O)C(=O)N[C@H](Cc1c[nH]c2ccccc12)C(=O)O,inactive
3,O=C(C[C@@H]1CC[C@@H]2[C@H](COC[C@@H](O)CN2S(=O)(=O)c2ccccc2)O1)NCc1ccc2c(c1)OCO2,inactive
4,COc1ccc2c3c([nH]c2c1)[C@@H](CO)N(CC1CCCCC1)C[C@]13CCN(CC1)C(=O)Nc1cccc(c1)F,active
5,CC(C)NC(=O)N(C)C[C@@H]1Oc2ccc(NC(=O)Cc3ccccc3)cc2C(=O)N([C@@H](C)CO)C[C@H]1C,inactive
6,C[C@H](CO)N1C[C@H](C)[C@H](CN(C)C(=O)Nc2ccc(F)cc2)Oc2ccc(NC(=O)CCCCCC(=O)Nc3ccccc3N)cc2C1=O,inactive
7,C[C@H](CO)N1C[C@H](C)[C@H](CN(C)C(=O)C2CCCCC2)OCCCC[C@H](C)Oc2ccc(NC(=O)Nc3ccc4c(c3)OCO4)cc2C1=O,inactive
8,C[C@H]1CN([C@@H](C)CO)C(=O)c2cccc(NC(=O)Nc3ccccc3)c2O[C@@H]1CN(C)Cc1ccc(Oc2ccccc2)cc1,active
9,C[C@@H]1CCCCO[C@H](CN(C)Cc2ccc(C(F)(F)F)cc2)[C@@H](C)CN([C@H](C)CO)C(=O)c2cc(NC(=O)Nc3ccccc3)ccc2O1,inactive
10,CC(C)NC(=O)N(C)C[C@@H]1Oc2cc(C#Cc3ccc(F)cc3)ccc2S(=O)(=O)N([C@H](C)CO)C[C@@H]1C,inactive
11,C[C@H]1CN([C@@H](C)CO)C(=O)c2cc(NC(=O)C3CCCCC3)ccc2O[C@@H]1CN(C)Cc1ccc(-c2ccccc2)cc1,inactive
12,C[C@H]1CN([C@@H](C)CO)C(=O)Cc2cc(NC(=O)Nc3ccc(F)cc3)ccc2O[C@H]1CN(C)Cc1ccc(C(=O)Nc2ccccc2N)cc1,active
13,COCC(=O)N1C[C@@H](C)[C@@H](OC)CN(C)C(=O)c2ccc(NC(=O)c3ccc(OC)cc3)cc2OC[C@@H]1C,inactive
14,Oc1cccc2ccccc12,active
15,COc1ccc(NC(=O)Nc2cccc3c2O[C@@H](CN(C)Cc2ccc(Cl)c(Cl)c2)[C@@H](C)CN([C@H](C)CO)C3=O)cc1,inactive
16,CN(C)CC#Cc1ccc([C@@H]2[C@H](CO)N3CCCCN(C(=O)CN(C)C)C[C@@H]23)cc1,inactive
17,C[C@@H]1CN([C@@H](C)CO)C(=O)Cc2cc(NS(=O)(=O)c3cn(C)cn3)ccc2O[C@@H]1CN(C)C(=O)Nc1ccc(F)cc1,inactive
18,C[C@H]1CN([C@@H](C)CO)C(=O)c2cc(NC(=O)C3CC3)ccc2O[C@H]1CN(C)Cc1ccc2c(c1)OCO2,inactive
19,C=CCOC(=O)[C@H]1[C@@H]2C(=O)O[C@@H](c3ccccc3)[C@@H](c3ccccc3)N2[C@@H](c2ccc(OCCOC(=O)[C@H]3C[C@H]4C(=O)N5CCC[C@H]5C(=O)N4[C@H]3c3cccc(OCCO)c3)cc2)[C@]12C(=O)Nc1ccccc12,inactive
